# Inconclusive results are not listed. Active and inactive are the calls of the source. Calls follow the shape of the dose curve; as a rule, active = well fitted inhibition curve with a large enough effect; inconclusive = small, poorly fitted or top-dose-only effect; inactive = no such curve, though single readings can be large or run the other way.
# Test system: Zika virus NS2B-NS3 protease (unlinked complex)
# Test: Primary screen GU Rhodamine qHTS for Zika virus inhibitors: Unlinked NS2B-NS3 protease assay (AID 1347159); also: nearly all actives have a fitted effect of over 60% in size
# Conditions: Recombinant ZIKV NS2B-NS3 protease, Rhodamine110 substrate fluorescence; series mostly up to 107 µM; activity change, negative = inhibition: at the top concentration
# In short: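 Noncovalent NS2B hydrophilic domain/NS3 protease complex (25 nM final) in 10 mM Tris-HCl pH 8.0, 0.01% Tween 20, preincubated 15 min with compounds (up to 114 microM), then 1.5 microM Rhodamine110 substrate. Fluorescence change over 15 min fitted to 4-parameter Hill.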
# % is scaled to controls: 0 for no effect and ±100 for the full control effect.
row,Compound,"activity change, negative = inhibition"
1,C=CC1(C)CC(OC(=O)C(=C)C(O)COC(C)=O)C(C(=C)C(=O)OC)C(O)C1C(=C)CO (stereo not given),23% [at 57.1 µM] (inactive)
2,O=C(OCc1cccc(O)c1O[C@@H]1O[C@H](CO)[C@@H](O)[C@H](O)[C@H]1O)C1(O)C(=O)C2C=CC1C1C=CC(=O)C(O)(C(=O)OCc3cccc(O)c3O[C@@H]3O[C@H](CO)[C@@H](O)[C@H](O)[C@H]3O)C21 (stereo not given in full),11% [at 32.5 µM] (inactive)
3,C=C1CCC2C(C)(COC3OC(COC(=O)CC(=O)O)C(O)C(O)C3O)CCCC2(C)C1CCC1=CCOC1=O (stereo not given),-18.2% [at 57.1 µM] (inactive)
4,CC(C)CC(=O)O[C@@H]1OC=C(CO[C@@H]2O[C@H](CO[C@@H]3O[C@H](CO)[C@@H](O)[C@H](O)[C@H]3O)[C@@H](O)[C@H](O)[C@H]2O)[C@H]2C[C@H](O)[C@@H](CO)[C@@H]12,81.1% [at 32.5 µM] (inactive)
5,CC1(C)CCC2(C(=O)OC3OC(COC4OC(CO)C(O)C(O)C4O)C(O)C(O)C3O)CCC3(C)C(=CCC4C5(C)CCC(O)C(C)(C(=O)O)C5CCC43C)C2C1O (stereo not given),-3.74% [at 32.5 µM] (inactive)
6,O=C(O)C[C@H](O)C[C@H](O)/C=C/c1c(C2CC2)nc2ccccc2c1-c1ccc(F)cc1,-1.54% (inactive)
7,Nc1ncnc2c1ncn2[C@H]1CCCO1,-2.62% (inactive)
8,CN1C(=O)N[C@@H](Cc2c[nH]c3c(Cl)cccc23)C1=O,9.58% (inactive)
9,CC(=O)OC1C(O)CC(O[C@@H]2O[C@H](CO)[C@@H](O)[C@H](O)[C@H]2O)C2CCC3C(=O)OC(c4ccoc4)CC3(C)C21 (stereo not given in full),15.7% [at 57.1 µM] (inactive)
10,CNC(=O)O[C@H]1COc2ccc(N3CCN(C4COC4)CC3)cc2[C@@H]1NC(=O)c1ccc(F)cc1,15.6% (inactive)
